Assay outcomes: PubChem, National Center for Advancing Translational Sciences (NCATS)
Compounds with a hit are over-represented: about 2.4% of the library has one in this group of screens.
Cruzain noTriton = qHTS Assay for Promiscuous and Specific Inhibitors of Cruzain (without detergent); Cruzipain (Trypanosoma cruzi), P25779; purified cruzain, Z-FR-AMC fluorescence, no detergent; Potency, µM, inactives show max response, negative = inhibition, hits mostly inhibitors; hit rate 2.3% among 200,000; AID 1476, 2009;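 further: plate controls were enzyme without inhibitor for no effect and buffer without enzyme for full effect; nearly all actives have a fitted effect of over 40% in size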
Target sequence (P25779 123-467 limits assumed): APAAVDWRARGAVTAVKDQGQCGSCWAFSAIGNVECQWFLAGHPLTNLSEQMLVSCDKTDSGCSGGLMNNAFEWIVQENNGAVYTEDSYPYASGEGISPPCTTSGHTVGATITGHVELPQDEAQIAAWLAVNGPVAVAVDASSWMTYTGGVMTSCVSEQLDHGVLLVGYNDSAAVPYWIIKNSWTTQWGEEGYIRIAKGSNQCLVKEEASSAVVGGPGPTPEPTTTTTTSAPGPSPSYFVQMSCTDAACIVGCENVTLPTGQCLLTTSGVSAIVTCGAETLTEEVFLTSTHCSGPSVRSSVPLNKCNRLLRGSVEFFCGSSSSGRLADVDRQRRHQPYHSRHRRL
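Detergent-free condition (0.00005% Triton X-100) in acetate buffer pH 5.5 with DTT. 1.5 nM enzyme and compound were pre-mixed 15 min, then 2 uM Z-FR-AMC substrate added; reaction progress from fluorescence change between first and third reads (60 s).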
Cruzain inh Det = qHTS Assay for Promiscuous and Specific Inhibitors of Cruzain (with detergent); Cruzipain (Trypanosoma cruzi), P25779; purified cruzain, Z-FR-AMC fluorescence, 0.01% Triton; Potency, µM, for inactives: max response, negative = inhibition, hits mostly inhibitors; hit rate 0.43% among 200,000;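 further: plate controls were neutral wells for no effect and buffer without enzyme for full effect; nearly all actives have a fitted effect of over 40% in size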
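Detergent-containing run (0.01% Triton X-100) in acetate buffer pH 5.5 with 5 mM DTT: enzyme at 1.5 nM final, 15 min compound preincubation at room temperature, then 2 uM Z-FR-AMC substrate. Activity taken as 60 s fluorescence increase at 360/450 nm.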
* hit, by the source's call. The call rests on the fitted dose curve; in most records, active means well fitted curve in the direction sought with a large enough effect; inconclusive means small, poorly fitted or top-dose-only effect, or another doubt; inactive means no such curve, though single readings can be large; an effect the other way counts as inactive or inconclusive. Potency means the concentration at half of the fitted maximal effect.

Results for Cc1ccc(N(CC(=O)N2CCN(c3ccc(Cl)cc3)CC2)S(=O)(=O)c2c(C)noc2C)cc1 ?
Cruzain noTriton: 3%; Cruzain inh Det: -3%

Results for O=C(NCc1ccccc1F)C(=O)NCC(c1ccc2c(c1)OCO2)N1CCOCC1 (configuration not stated) ?
Cruzain noTriton: -14%; Cruzain inh Det: -3%

Results for CC(C)c1ccc(NC(=O)CSc2ncccc2C(=O)Oc2cccc([N+](=O)[O-])c2)cc1 ?
Cruzain noTriton: 16µM*; Cruzain inh Det: -7%

How did Cc1cc(C)nc(SCc2ccc(C(=O)N/N=C/c3cccc(O)c3O)cc2)n1 do in these assays?
Cruzain noTriton: 4%; Cruzain inh Det: -6%

Results for O=C(Cc1ccc(-c2ccccc2)cc1)NCCS(=O)(=O)N1CCN(c2ccccc2F)CC1 ?
Cruzain noTriton: 13µM*; Cruzain inh Det: 1%

How did COc1cc(C)ccc1OCCSc1nc2ccc(NC(=O)c3ccc(F)cc3)cc2s1 do in these assays?
Cruzain noTriton: 2%; Cruzain inh Det: -1%

How did Cc1oc(-c2ccccc2F)nc1CS(=O)(=O)CC(=O)NCCc1ccc(Cl)cc1 do in these assays?
Cruzain noTriton: inconclusive; Cruzain inh Det: 0%

Results for COc1ccc(OCCSCc2nnc(NC(=O)Nc3ccc(Cl)cc3)s2)cc1 ?
Cruzain noTriton: 13µM*; Cruzain inh Det: -2%

How did NC(=O)CN1CCN(c2nc(-c3ccc(F)cc3)cs2)CC1 do in these assays?
Cruzain noTriton: 0%; Cruzain inh Det: -2%

Results for Cc1cc(N=Cc2c(CO)cnc(C)c2O)c(N=Cc2c(CO)cnc(C)c2O)cc1C.[Zn] ?
Cruzain noTriton: inconclusive; Cruzain inh Det: -12%

Results for COc1ccc(Cl)cc1N1Cc2ccccc2C1 ?
Cruzain noTriton: 25µM*; Cruzain inh Det: -4%

Results for N=c1oc2ccccc2cc1-c1nc(-c2ccccc2)cs1 ?
Cruzain noTriton: inconclusive; Cruzain inh Det: -14%

How did COc1ccc(C(CC(=O)Nc2ccc(F)cc2)c2ccccc2)cc1 (configuration not stated) do in these assays?
Cruzain noTriton: 17%; Cruzain inh Det: -3%

Results for COc1ccccc1NC(=O)CSc1nc2nccnc2c(=O)n1CCc1c[nH]c2ccccc12 ?
Cruzain noTriton: 4%; Cruzain inh Det: -3%

Results for O=C(N/N=C/C=C\c1ccccc1[N+](=O)[O-])c1ccccn1 ?
Cruzain noTriton: 4%; Cruzain inh Det: -9%

How did CCOC(=O)c1sc2ccccc2c1S(=O)(=O)N1CCN(c2ccccc2F)CC1 do in these assays?
Cruzain noTriton: -27%; Cruzain inh Det: -4%

How did N#C/C(=C\c1cn(Cc2ccccc2)c2ccccc12)C(=O)NCc1ccco1 do in these assays?
Cruzain noTriton: -13%; Cruzain inh Det: -6%

Results for CC(=O)Nc1ccc(NC(=O)c2oc3c(c2C)-c2nn(Cc4ccccc4Cl)cc2CC3)cc1 ?
Cruzain noTriton: -2%; Cruzain inh Det: -1%

Results for Cc1ccc(C)c(-c2[nH]c3c(c2-c2c(-n4cccc4)n(C)c(=O)[nH]c2=O)c(=O)[nH]c(=O)n3C)c1 ?
Cruzain noTriton: -2%; Cruzain inh Det: -1%

Results for CCC(=O)Nc1cc(-c2nc3ccccc3s2)c(Cl)cc1Cl ?
Cruzain noTriton: 4%; Cruzain inh Det: -1%

Results for CCN(CC)Cc1c(O)c(Cl)cc2c3c(c(=O)oc12)CCCC3 ?
Cruzain noTriton: -22%; Cruzain inh Det: inconclusive

Results for CCOC(=O)C1=C(CSc2nc(-c3ccccc3)ccc2C#N)OC(N)=C(C#N)C1c1ccc(OC)cc1 (configuration not stated) ?
Cruzain noTriton: 16µM*; Cruzain inh Det: -4%

Results for O=C(Cc1ccccc1)Nc1ccccc1N1CCN(c2ccccc2)CC1 ?
Cruzain noTriton: -22%; Cruzain inh Det: -3%

Results for CCc1ccc(C2C(C#N)=C(N)SC(N)=C2C#N)cc1 ?
Cruzain noTriton: -12%; Cruzain inh Det: -18%

Results for O=C1c2oc3ccccc3c(=O)c2C(c2ccccc2)N1Cc1ccc2c(c1)OCO2 (configuration not stated) ?
Cruzain noTriton: 3%; Cruzain inh Det: -1%

What do the screens show for `COc1ccc(S(=O)(=O)NCc2ccc3c(c2)CCN3C(=O)c2ccc(C)cc2)cc1Cl`?
Cruzain noTriton: inconclusive; Cruzain inh Det: 0%

What do the screens show for `Cc1cc(-c2ccc(S(=O)(=O)Nc3cc(Cl)ccc3C)s2)on1`?
Cruzain noTriton: -15%; Cruzain inh Det: -13%

What do the screens show for `COCC(=O)N1CCCc2ccccc21`?
Cruzain noTriton: -10%; Cruzain inh Det: 8%

Results for Cc1cccc(CCNC(=O)C2CCN(c3nc4ccccc4nc3C(F)(F)F)CC2)c1 ?
Cruzain noTriton: -5%; Cruzain inh Det: 2%

What do the screens show for `Cc1ccc2sc(NC(=O)CN3C(=O)CCC3=O)nc2c1C`?
Cruzain noTriton: 1%; Cruzain inh Det: -3%

Results for COC(=O)/C=C\c1cc(O)ccc1O ?
Cruzain noTriton: -2%; Cruzain inh Det: -3%

Results for COc1cc(/C=N/N=C(/N)c2nonc2N)cc(Br)c1OCc1ccccc1C ?
Cruzain noTriton: -25%; Cruzain inh Det: 3%

Results for CCCC[C@@H]1C[C@H]1C(NC(=O)c1ccccc1)c1ccc(-c2ccccc2)cc1 (some centres not stated) ?
Cruzain noTriton: -3%; Cruzain inh Det: -3%

How did Cc1cccc(C(=O)NCCc2nc3ccccc3n2Cc2ccc(Cl)cc2)c1 do in these assays?
Cruzain noTriton: inconclusive; Cruzain inh Det: 7.9µM*

Results for COc1ccc(N/N=C(/C)c2cnnc(-c3ccccc3)n2)cc1 ?
Cruzain noTriton: 16µM*; Cruzain inh Det: -15%

What do the screens show for `Cc1ccccc1CN1c2ccccc2-c2nc(SCC(=O)NCc3ccccc3)ncc2S1(=O)=O`?
Cruzain noTriton: -6%; Cruzain inh Det: 2%

Results for O=C(C/C=N/OCc1c(Cl)cccc1Cl)c1cnc(-c2ccccc2)s1 ?
Cruzain noTriton: 13µM*; Cruzain inh Det: 1%

Results for O=c1oc(-c2ccccc2)nc2c1C1(CCCCC1)Cc1ccccc1-2 ?
Cruzain noTriton: 25µM*; Cruzain inh Det: -1%

Results for CC1=C(C(=O)Nc2ccccc2)C(c2ccco2)C(C#N)=C(SCc2ccccc2)N1 (configuration not stated) ?
Cruzain noTriton: 20µM*; Cruzain inh Det: -5%

Results for Cc1c(C(=O)NCC2COc3ccccc3O2)oc2ccc(S(=O)(=O)N3CC(C)CC(C)C3)cc12 (configuration not stated) ?
Cruzain noTriton: 20µM*; Cruzain inh Det: 2%

Results for CCc1ccc(Nc2sc(C(=O)c3ccc(F)cc3)c(N)c2S(=O)(=O)c2ccccc2)cc1 ?
Cruzain noTriton: 7.9µM*; Cruzain inh Det: -4%

How did O=C(c1csnn1)N1CCC2(CCCN(c3ccc(-c4ccccc4)cc3)C2)CC1 do in these assays?
Cruzain noTriton: 11%; Cruzain inh Det: 0%

What do the screens show for `COC(=O)CN(C#N)c1nc(OC)nc(N(C)C)n1`?
Cruzain noTriton: 20µM*; Cruzain inh Det: 28µM*

Results for CCOc1ccc(NC(=O)c2oc3ccccc3c2NC(=O)Cc2cccc(C)c2)cc1 ?
Cruzain noTriton: -1%; Cruzain inh Det: -2%

Results for COc1ccccc1-c1nnc(Nc2nc3c(OC)cccc3s2)o1 ?
Cruzain noTriton: 32µM*; Cruzain inh Det: inconclusive
